G9a block: qHTS Assay for Inhibitors of Histone Lysine Methyltransferase G9a. Histone-lysine N-methyltransferase EHMT2 (Homo sapiens), Q96KQ7. Potency, µM (top dose mostly 102 µM), without a hit: at the top dose activity, negative = inhibition, actives largely listed as inhibitors. G9a H3K9 monomethylation, AlphaScreen, 2 h. 8.8% of 350,000 active; note: % is set by controls: 0 for no effect and ±100 for the full control effect; nearly all actives have a fitted effect of over 75% in size
Target sequence (Q96KQ7 913-1193 limits assumed): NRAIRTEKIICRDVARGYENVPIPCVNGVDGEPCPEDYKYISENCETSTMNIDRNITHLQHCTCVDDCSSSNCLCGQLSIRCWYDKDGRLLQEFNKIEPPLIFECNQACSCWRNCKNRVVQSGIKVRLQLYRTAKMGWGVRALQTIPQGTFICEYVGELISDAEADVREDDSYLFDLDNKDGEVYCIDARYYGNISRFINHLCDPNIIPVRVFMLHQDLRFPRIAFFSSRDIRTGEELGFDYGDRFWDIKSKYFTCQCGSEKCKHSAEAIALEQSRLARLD
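Quantitative HTS format: methyltransferase activity on a biotin-tagged H3K9 peptide is measured by AlphaScreen, using a rabbit anti-monomethyl-H3K9 antibody with streptavidin donor and anti-IgG acceptor beads. Final levels are 20 nM enzyme, 500 nM peptide, 20 uM SAM; 2 h RT.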
HP1b binding inh: HTS for Inhibitors of HP1-beta Chromodomain Interactions with Methylated Histone Tails | AlphaScreen HP1-beta / biotin-H3K9me3 peptide binding | Potency, µM (titrated, usually from 114 µM), inactives show top-dose activity change, negative = inhibition, most hits filed as inhibitors | 0.56% of 390,000 active; note: nearly all actives have a fitted effect of over 70% in size
Target sequence (P83916 whole entry, looked up): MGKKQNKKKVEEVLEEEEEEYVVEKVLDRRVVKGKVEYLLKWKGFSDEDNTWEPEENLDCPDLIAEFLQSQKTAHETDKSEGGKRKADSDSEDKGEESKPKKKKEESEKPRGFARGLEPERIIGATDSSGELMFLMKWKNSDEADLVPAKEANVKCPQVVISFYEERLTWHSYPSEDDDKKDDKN
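Compound inhibition of the preformed complex between 50 nM HP1-beta and 50 nM biotinylated H3K9me3 peptide was read by AlphaScreen. Buffer was PBS pH 7.4 with 0.01% Tween-20. Incubations ran 30 min at room temperature, with 10 ug/mL donor/acceptor beads.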
Sfp inh: qHTS Assay for Inhibitors of Bacillus subtilis Sfp phosphopantetheinyl transferase (PPTase). 4'-phosphopantetheinyl transferase ffp (Bacillus subtilis), Q9F4F7. Biochemical Sfp PPTase activity, qHTS. Potency, µM, for the others: largest response in the series, negative = inhibition, hits mostly inhibitors. 3.5% of 310,000 active. AID 1490, 2009;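 note: the enzyme is Sfp with the accession as filed and its product quenches rhodamine fluorescence; 0% = enzyme reaction without inhibitor and -100% = no enzyme wells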
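With Hepes-Na pH 7.6 buffer containing 10 mM MgCl2, Sfp (15 nM) modified BHQ-2-YbbR (12.5 uM) using rhodamine-CoA (5 uM). Two reads 30 minutes apart at 525/598 nm yielded each well's rate.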
BAZ2B inh: qHTS Assay for Inhibitors of BAZ2B; 4.4% of 360,000 active; Bromodomain adjacent to zinc finger domain protein 2B (Homo sapiens), Q9UIF8; AlphaScreen BAZ2B-H3K14Ac peptide displacement; Potency, µM (series often up to 114 µM), for inactives: top-dose activity change, negative = inhibition, hits mostly inhibitors; AID 504333, 2011; note: % is set by controls: 0 for no effect and ±100 for the full control effect; nearly all actives have a fitted effect of over 60% in size
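Protein-peptide AlphaScreen: BAZ2B 50 nM, b-H3K14Ac 50 nM, 1x PBS pH 7.4 + 0.01% Tween-20. Preincubation 30 min RT; cpd 30 min RT (top 110 uM); beads 20 min RT, light-protected.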
JMJD2A Tudor inh: qHTS Assay for Inhibitors of JMJD2A-Tudor Domain; AlphaScreen JMJD2A-Tudor / H3K4me3 peptide binding; Potency, µM (highest dose often 114 µM), for inactives: at the highest dose activity change, negative = inhibition, most hits filed as inhibitors; 4.4% of 390,000 active; note: % is set by controls: 0 for no effect and ±100 for the full control effect; nearly all actives have a fitted effect of over 50% in size
L3MBTL1 inh: qHTS Assay for the Inhibitors of L3MBTL1. Lethal(3)malignant brain tumor-like protein 1 (Homo sapiens), Q9Y468. AlphaScreen L3MBTL1–H3K9me1 peptide binding. Potency, µM (highest dose often 57.1 µM), without a hit: at the top dose activity, negative = inhibition, usual class: inhibitors. 0.66% of 230,000 active; note: % is set by controls: 0 for no effect and ±100 for the full control effect; nearly all actives have a fitted effect of over 60% in size
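L3MBTL1 50 nM + b-AHA-H3(1-15)K9me1 75 nM, 30 min RT; compound added, 30 min RT; streptavidin donor/Ni-chelate acceptor beads 10 ug/mL each final, 30 min RT dark; AlphaScreen read.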
* marks the source's active call; other numbers are inactive results; ! = not confirmed by another sample; [ ] = dose if it differs, or a comment. Compounds with a hit are over-represented: about 12% of the library has one in this group of screens. Calls come from the whole dose curve; as a rule, active = well fitted curve in the direction sought with a large enough effect; inconclusive = small, poorly fitted or top-dose-only effect, or another doubt; inactive = no such curve, though single readings can be large; an effect the other way counts as inactive or inconclusive. Potency is the fitted concentration of half-maximal effect.

`Cc1[nH]n(-c2ccccc2)c(=O)c1/C=N/c1nn[nH]n1` gave G9a block 50µM*, HP1b binding inh 20%, Sfp inh -4%, BAZ2B inh inconclusive, JMJD2A Tudor inh -10%[11.4 µM] and L3MBTL1 inh -17%.
`Cc1cc(C)c2nc(NC(=O)c3ccc(S(=O)(=O)N4CCC(C)CC4)cc3)sc2c1` gave G9a block 2%[59 µM], HP1b binding inh 24%[57 µM], BAZ2B inh 1% and JMJD2A Tudor inh 0%.
`CC1(C)CCC2=C(O1)c1ccccc1C(=O)C2=O` gave G9a block 14µM*! and Sfp inh 63µM*!.
Cc1nn(C)c2c1c(-c1ccccc1)cc(=O)n2C(C)C(=O)NCc1ccc(F)cc1 (centres undefined) was read as G9a block 3%[59 µM], HP1b binding inh -15%, BAZ2B inh -14% and JMJD2A Tudor inh -19%.
`O=C1CC(N(O)c2ccccc2)C(=O)N1c1ccc(Cl)c(Cl)c1` (centres undefined) gave G9a block 50µM*, HP1b binding inh 18%, Sfp inh 11%, BAZ2B inh -13% and JMJD2A Tudor inh -13%.
`CC(C)N(C(=O)[C@H]1CC(CC(=O)NCc2ccco2)C(=O)N2CCc3c([nH]c4ccccc34)[C@]12C)C(C)C` (some centres undefined) gave HP1b binding inh 15%, JMJD2A Tudor inh -25% and L3MBTL1 inh -2%.
For CN(C)C(=O)c1ccc(NC(=O)Cn2nc(-c3ccccc3)c3ccccc3c2=O)cc1 the results were G9a block 7%[59 µM], HP1b binding inh 27%, BAZ2B inh 5% and JMJD2A Tudor inh 4%.
For CCN1CCN(C(=O)c2ccc(-c3nc4ccccc4s3)s2)CC1 the results were G9a block -43%, HP1b binding inh 13%, Sfp inh 1%, BAZ2B inh 1%, JMJD2A Tudor inh -12% and L3MBTL1 inh 6%.
For CC[Si](CC)(CC)O[C@H]([C@@H](C)COCOC)[C@@H](C)COCc1ccc(OC)cc1 the results were HP1b binding inh 26%, Sfp inh 0% and JMJD2A Tudor inh 1%.
COc1cc(C#Cc2c(-c3cncn3C)n(C)c3ccc(-c4cnc(OC)nc4)cc23)cc(OC)c1 was read as G9a block 7%[0.501 µM], HP1b binding inh 7%, BAZ2B inh 50µM*, JMJD2A Tudor inh inconclusive and L3MBTL1 inh -26%.
Screening C1CNCCOCCNCCN1 returned G9a block -5%, HP1b binding inh 50%, Sfp inh -9%, BAZ2B inh 45µM*, JMJD2A Tudor inh -25% and L3MBTL1 inh -3%.
For Cc1ccn2c(Nc3ccc4c(c3)OCO4)c(-c3ccc(Cl)cc3)nc2c1 the results were G9a block 2.8µM*, HP1b binding inh -9% and JMJD2A Tudor inh -33%.
Screening OCCN(CCO)c1ccc(C(c2ccccc2Cl)c2ccc(N(CCO)CCO)cc2Cl)c(Cl)c1 returned G9a block 45µM*, HP1b binding inh -14%, Sfp inh -10%, BAZ2B inh inconclusive, JMJD2A Tudor inh inconclusive and L3MBTL1 inh -11%.
Cc1ccc2c(c1)c1c(n2CC(O)Cn2ccnc2C)C(=O)CCC1 (centres undefined) was read as G9a block -7%[59 µM], HP1b binding inh 10%, Sfp inh 22%, BAZ2B inh -8%, JMJD2A Tudor inh -24% and L3MBTL1 inh -4%.
Screening Cc1cccc(Nc2nc(-c3ccncc3)cs2)c1 returned G9a block inconclusive, HP1b binding inh 29%, Sfp inh -4%, BAZ2B inh 0% and JMJD2A Tudor inh -32%.
For CCN(CC)c1ccc(/C=N/Nc2nc3ccccc3[nH]2)c(O)c1 the results were G9a block inconclusive, HP1b binding inh -16%, Sfp inh -27%, BAZ2B inh 40µM* and JMJD2A Tudor inh 50µM*.
O=C(NNS(=O)(=O)c1ccc([N+](=O)[O-])cc1)C(=O)Nc1cccc(C(=O)O)c1 was read as G9a block 8.9µM*, HP1b binding inh 37%, Sfp inh 40µM*, BAZ2B inh 56µM* and JMJD2A Tudor inh inconclusive.
COc1ccc(/C=N/NC(=O)c2ccc(-c3ccccc3)cc2)cc1O was read as G9a block -1%[59 µM], HP1b binding inh 14%, Sfp inh -1%, BAZ2B inh 5%, JMJD2A Tudor inh -10% and L3MBTL1 inh -17%.
`CC(NC(=O)COc1ccc(Br)cc1)C(=O)O` (centres undefined) gave G9a block inconclusive, HP1b binding inh 27%, Sfp inh 6%, BAZ2B inh 2% and JMJD2A Tudor inh -10%.
COc1ccc(Nc2ncnc3c2c(-c2ccccc2)cn3-c2ccc(C)c(Cl)c2)cc1OC was read as G9a block -2%[59 µM], HP1b binding inh inconclusive, BAZ2B inh inconclusive and JMJD2A Tudor inh inconclusive.
Screening COc1ccc(Nc2c(-c3ccc(C)o3)nc3ccccn23)cc1 returned HP1b binding inh -18% and JMJD2A Tudor inh inconclusive.
Screening Cc1ccc(S(=O)(=O)Nc2nc3c(s2)C(=O)CC(C)(C)C3)cc1 returned G9a block 50µM*, HP1b binding inh 27%, Sfp inh 11%, BAZ2B inh -37%, JMJD2A Tudor inh -7% and L3MBTL1 inh -24%.
For N#C/C(=C\c1ccc(N2CCOCC2)o1)c1ccccc1 the results were G9a block inconclusive, HP1b binding inh -14%, Sfp inh 25µM*, BAZ2B inh 40µM*, JMJD2A Tudor inh inconclusive and L3MBTL1 inh 36%.
`COc1cc(OC)cc(C(=O)Nc2cc3c(cc2N2CCCC2)n(C)c(=O)c(=O)n3C)c1` gave G9a block inconclusive, HP1b binding inh 118%, BAZ2B inh -4% and JMJD2A Tudor inh -17%.
Screening CCOC(=O)c1c(C)[nH]c(CCC(=O)NC(C)c2ccccc2)c1C (centres undefined) returned G9a block -27%[59 µM], HP1b binding inh 18%[57 µM], BAZ2B inh -3% and JMJD2A Tudor inh -13%.
`CC1CN(C2CCN(C(=O)c3ccccc3)CC2)CC(C)O1` (centres undefined) gave G9a block 2.5µM*, HP1b binding inh inconclusive, Sfp inh -8%, BAZ2B inh 56µM* and JMJD2A Tudor inh 1.3µM*.

Source: PubChem (National Center for Advancing Translational Sciences (NCATS))
